From PubChem BioAssay (NCI)
This is part of a sample that, as a whole, favours compounds with a hit. Of some 83,000 tested, about 20% had one in any assay.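 Method: cells in 96-well plates; compound added at one concentration; 48 h incubation; percent growth measured; values under 10 scored active.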 The source made the active and inactive calls.

Assays:
Assay in all cases: NCI-60 one-dose screen, 48 h (100 = growth as untreated, 0 = no growth, -100 = all killed)
Settings in all cases: 10 µM unless noted
BT-549 breast = tested on: BT-549 breast
MDA-MB-435 melanoma = tested on: MDA-MB-435 melanoma
SW-620 colon = tested on: SW-620 colon
MCF7 breast = tested on: MCF7 breast
HCT-116 colon = tested on: HCT-116 colon
HCC-2998 colon = tested on: HCC-2998 colon
KM12 colon = tested on: KM12 colon

Measured: growth

C=C(C)[C@@H]1CC[C@]2(C(=O)NCCCO)CC[C@]3(C)[C@H](CC[C@@H]4[C@@]5(C)CCCNC(C)(C)[C@@H]5CC[C@]43C)[C@@H]12
inactive: BT-549 breast 78.5% | MDA-MB-435 melanoma 69.9% | SW-620 colon 74.9% | MCF7 breast 41.5% | HCT-116 colon 53.7% | HCC-2998 colon 74.3% | KM12 colon 84.5%

CCCCn1c(=O)c(/C=C/C(=O)/C=C/c2ccc(OC)cc2)cc2cc(Cl)ccc21
active: HCT-116 colon -67.1%
inactive: BT-549 breast 89.4% | MDA-MB-435 melanoma 95.6% | SW-620 colon 18.3% | MCF7 breast 34.4% | HCC-2998 colon 90.7% | KM12 colon 25.9%

N#Cc1c(-c2ccc(F)cc2)c(C#N)c2c(C#N)c(N)nn2c1N
inactive: BT-549 breast 95.9% | MDA-MB-435 melanoma 101% | SW-620 colon 107% | MCF7 breast 96.7% | HCT-116 colon 92.5% | HCC-2998 colon 90.3% | KM12 colon 94.1%

Cc1nn(-c2ccc(-c3ccc(OC(F)(F)F)cc3)cc2)c2nc(-c3ccccc3)nc(N)c12
inactive: BT-549 breast 98.1% | MDA-MB-435 melanoma 102% | SW-620 colon 81.3% | MCF7 breast 94.3% | HCT-116 colon 96.7% | HCC-2998 colon 96.8% | KM12 colon 100%

O=C(Nc1cccc(-c2cccc(F)c2)c1)C1CCN(Cc2cccc3cccnc23)CC1
inactive: BT-549 breast 76.3% | MDA-MB-435 melanoma 35% | SW-620 colon 43.3% | MCF7 breast 19.9% | HCT-116 colon 33.8% | KM12 colon 53.3%
active: HCC-2998 colon -70.4%

CN(C)[C@@H]1C(=O)C(C(N)=O)=C(O)[C@@]2(O)C(=O)C3=C(O)c4c(O)cc(CN5CCc6ccccc6C5)c(Cl)c4C[C@H]3C[C@@H]12
active: BT-549 breast -83.3% | MDA-MB-435 melanoma -75.7% | SW-620 colon -72.4% | MCF7 breast -68.8% | HCT-116 colon -90.5% | HCC-2998 colon -67.1% | KM12 colon -82.9%

CSc1cccc(NC(=O)Nc2nc3c(C)cccc3s2)c1
inactive: BT-549 breast 119% | MDA-MB-435 melanoma 106% | SW-620 colon 113% | MCF7 breast 76.4% | HCT-116 colon 93% | HCC-2998 colon 106% | KM12 colon 107%

NS(=O)(=O)c1ccc(-n2nc(-c3ccccc3)ccc2=O)cc1
inactive: BT-549 breast 123% | MDA-MB-435 melanoma 113% | SW-620 colon 108% | MCF7 breast 96% | HCT-116 colon 102% | HCC-2998 colon 108% | KM12 colon 99.6%

NS(=O)(=O)c1ccc(N2Cc3cc(Cl)ccc3OC3=C2C(=O)N(CC2CCCCC2)C3=O)cc1
active: BT-549 breast -76.4% | MDA-MB-435 melanoma -73.9% | SW-620 colon -77.5% | MCF7 breast -71.5% | HCT-116 colon -85.6% | HCC-2998 colon -72.9% | KM12 colon 4.52%

CC(C)(C)CC(C)(C)Cc1ccc(OCCOCC[N+](C)(C)Cc2ccccc2)cc1
inactive: SW-620 colon 30.2% | MCF7 breast 12.9% | HCT-116 colon 20.8%
active: BT-549 breast -16% | MDA-MB-435 melanoma -23.9% | HCC-2998 colon -10% | KM12 colon -52.6%

CCN1CCN(c2ccc(NC(=O)Nc3nc4ccc(-c5ccccc5OC)cc4s3)cc2)CC1
inactive: BT-549 breast 31.6%
active: MDA-MB-435 melanoma -85.5% | SW-620 colon -70% | MCF7 breast -70.8% | HCT-116 colon -82.3% | HCC-2998 colon -88.1% | KM12 colon -83.5%

N#Cc1c(-c2ccc(F)cc2)nc(N/N=C/c2cccc(O)c2)nc1N1CCOCC1
inactive: BT-549 breast 93.4% | MDA-MB-435 melanoma 93.4% | SW-620 colon 73.7% | MCF7 breast 72.4% | HCT-116 colon 71% | HCC-2998 colon 95.1% | KM12 colon 86%

COc1cc(/C=C/C(=O)c2cccs2)ccc1OCc1ccc(Cl)nc1
active: MCF7 breast 9.24%
inactive: BT-549 breast 91.4% | MDA-MB-435 melanoma 76.7% | SW-620 colon 58.2% | HCT-116 colon 75.1% | HCC-2998 colon 99.8% | KM12 colon 28.5%

COc1ccc(-c2cc(-c3nnc(SCC(=O)Nc4ccc(C(C)=O)cc4)o3)c3ccccc3n2)cc1
active: SW-620 colon 5.51% | MCF7 breast -15.7% | HCT-116 colon -26.9%
inactive: BT-549 breast 14.8% | MDA-MB-435 melanoma 11.5% | HCC-2998 colon 96.5% | KM12 colon 39.2%

COC(=O)c1nc(-c2ccccc2)oc1S(=O)(=O)n1nc(-c2ccccc2)cc1N
inactive: BT-549 breast 82.2% | MDA-MB-435 melanoma 63.6% | SW-620 colon 10.9% | MCF7 breast 80.9% | HCT-116 colon 84.8% | HCC-2998 colon 108% | KM12 colon 92.2%

C=C1C(=O)O[C@H]2[C@H]1CC/C(COC(=O)c1cccnc1)=C\CC[C@@]1(C)O[C@@H]21
inactive: BT-549 breast 68.4% | MDA-MB-435 melanoma 49.7% | SW-620 colon 17.7% | MCF7 breast 21.4% | HCT-116 colon 15.9% | HCC-2998 colon 108% | KM12 colon 109%

O=C1NC(c2ccc(F)cc2)N=C2C(c3ccccc3)=NOC12 (centres undefined)
inactive: BT-549 breast 106% | MDA-MB-435 melanoma 106% | SW-620 colon 106% | MCF7 breast 101% | HCT-116 colon 103% | HCC-2998 colon 101% | KM12 colon 98.8%
